The text below walks through data of PubChem BioAssay AID1903 (Southern Research Specialized Biocontainment Screening …, 2009).

The term inhibition denotes the change of the read-out against control, counted positive when it falls.

Each structure is given as a SMILES string. “And” between values parts separate entries of the source, which are not always exact repeats. Equal entries are not always repeated. About 1,200 (0.39%) of roughly 310,000 compounds were called active. How the calls were made is not given here. Only a sample is shown. Entries with a potency or affinity are not part of this list.

Sequence of Large T antigen (Simian virus 40) (P03070 whole entry, looked up): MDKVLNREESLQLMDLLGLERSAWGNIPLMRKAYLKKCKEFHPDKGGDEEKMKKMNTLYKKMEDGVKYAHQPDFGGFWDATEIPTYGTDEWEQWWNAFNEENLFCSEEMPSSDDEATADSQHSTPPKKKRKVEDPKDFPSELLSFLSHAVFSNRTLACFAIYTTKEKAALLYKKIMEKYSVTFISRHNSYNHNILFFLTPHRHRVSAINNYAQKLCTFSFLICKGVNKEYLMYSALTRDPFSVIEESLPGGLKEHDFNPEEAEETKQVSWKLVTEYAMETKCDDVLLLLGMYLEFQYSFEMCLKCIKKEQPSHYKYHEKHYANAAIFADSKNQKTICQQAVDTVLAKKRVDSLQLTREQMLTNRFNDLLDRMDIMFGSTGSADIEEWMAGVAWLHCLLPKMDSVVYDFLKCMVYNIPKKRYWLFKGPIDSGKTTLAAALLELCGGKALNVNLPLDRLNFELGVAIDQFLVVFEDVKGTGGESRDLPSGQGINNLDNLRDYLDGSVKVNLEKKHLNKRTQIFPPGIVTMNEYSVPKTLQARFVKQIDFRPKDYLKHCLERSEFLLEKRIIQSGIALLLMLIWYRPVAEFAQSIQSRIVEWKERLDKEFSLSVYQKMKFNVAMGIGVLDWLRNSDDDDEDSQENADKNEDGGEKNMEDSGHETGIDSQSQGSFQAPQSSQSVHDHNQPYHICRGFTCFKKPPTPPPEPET

This test has as its target Large T antigen (Simian virus 40) (UniProt P03070). Kind of test: SV40 large T antigen inhibitors, biochemical (AID 1903). As to conditions: SV40 large T antigen ATPase/helicase inhibition assay; at 20 µM; active compounds read high.
For `CN(CC(=O)Nc1ccc(Cl)cc1)CC(=O)Nc1ccc(F)c(F)c1F`, the inhibition is -109% (inactive).

On to `O=C(NCc1ccccn1)C1CCCN(S(=O)(=O)c2cccc3nsnc23)C1` (centres undefined), for which the inhibition is 9.56% (inactive).

Consider `O=C(c1ccc(Oc2ccc(C(F)(F)F)cc2[N+](=O)[O-])cc1)N1CCOCC1`, for which the inhibition was 1.7% (inactive).

With `O=C(Nc1cccc(Br)c1)c1ccc(CN2CCc3ccccc3C2)cc1`, the inhibition was 6.55% (inactive).

Take `Nc1nc(Nc2ccccc2)nc(N2CCOCC2)c1[N+](=O)[O-]`: the inhibition was 0.42% (inactive).

Take `Nc1sc(-c2ccccc2)cc1C(=O)O`: the inhibition is 4.81% (inactive).

For `COC(=O)c1cc(-c2ccccc2)sc1N`, the inhibition was 11.1% (inactive).

For `CCOC(=O)c1cc(CC)sc1N`, the inhibition is 14.6% (inactive).

In the case of `CCOC(=O)c1cc(-c2ccccc2)sc1N`, the inhibition was 6.85% (inactive).

With `CC(OC(=O)c1oc2ccccc2c1CSC1CCCCC1)C(=O)NC(N)=O` (centres undefined), the inhibition was 6.96% (inactive).

Turning to `Cc1[nH]c2ccc(C(=O)NCCCN3CCN(C)CC3)cc2c1C`, the inhibition is 15.6% (inactive).

Regarding `O=C(/C=C/c1ccccc1)N1CCN(c2ccc([N+](=O)[O-])c(N3CCOCC3)c2)CC1`, the inhibition is 9.06% (inactive).

Consider `CCc1ccc(CNc2ccc(N3CCN(C(C)=O)CC3)cc2)cc1`, for which the inhibition is 9.55% (inactive).

As to `Cc1ccc(CNc2ccc(N3CCOCC3)cc2)s1`, the inhibition was 14.2% (inactive).

On to `CC(=O)N1CCN(c2ccc(NCc3ccc(C)cc3)cc2)CC1`, for which the inhibition was 14.1% (inactive).

`CC(=O)N1CCN(c2ccc(NCc3ccccc3)cc2)CC1`: the inhibition is 8.55% (inactive).

As for `COc1ccc(CNC(=O)CCCn2nc(C)c3c(C)n(-c4ccccc4)nc3c2=O)cc1`, the inhibition is 12.9% (inactive).

Regarding `CCOc1ccccc1-c1noc(CCC(=O)Nc2cccnc2)n1`, the inhibition was 10.5% (inactive).

As for `C=C(C)COc1ccc(-c2n[nH]c(C)c2-c2ccc(OC)c(OC)c2)c(O)c1`, the inhibition is 13.9% (inactive).

As for `COc1ccc(-c2c(-c3ccc(OCC(=O)NN)cc3O)n[nH]c2C)cc1OC`, the inhibition was 5.82% (inactive).

On to `N#C[C@H]1C2OC2c2ccccc2N1C(=O)c1ccccc1` (some centres undefined), for which the inhibition was 3.71% (inactive).

Regarding `O=c1cc(CO)oc(CN2CCN(c3ccccc3)CC2)c1O`, the inhibition was 3.29% (inactive).

As to `COc1ccc(Cl)cc1NC(=S)Nc1cccnc1`, the inhibition was 5.19% (inactive).

For `CC(=O)O[C@]1(C(C)=O)CCC2C3C=C(C)C4=CC(=O)CC[C@]4(C)C3CC[C@@]21C` (some centres undefined), the inhibition was 6.68% (inactive).

Turning to `CC(=O)O[C@]1(C(C)=O)CC[C@H]2[C@@H]3C[C@H](C)C4=CC(=O)CC[C@]4(C)[C@H]3CC[C@@]21C`, the inhibition was 21.1% (inactive) and 1.31% (inactive).

Consider `CC(=O)O[C@]1(C(C)=O)CC[C@H]2[C@@H]3C=C(C)C4=CC(=O)CC[C@]4(C)[C@H]3CC[C@@]21C`, for which the inhibition was 24.3% (inactive) and 8.14% (inactive).

`Cc1ccccc1NC(=O)CN1C(=O)COc2ccc(S(=O)(=O)N3CCCC3)cc21`: the inhibition was 2.93% (inactive).

As for `O=C(Nc1ccncc1)Nc1ccc(Cl)cc1`, the inhibition is 10.4% (inactive).

On to `Cc1cc(C(=O)NCc2ccco2)c2cc(F)ccc2n1`, for which the inhibition was 5.22% (inactive).

In the case of `CCCCn1c(N)c(N(CCC(C)C)C(=O)c2cc(-c3ccco3)nc3ccccc23)c(=O)[nH]c1=O`, the inhibition is 28.5% (inactive).

Consider `CCOc1ccc(C(=O)NC2CC(=O)N(c3ccc4c(c3)OCCO4)C2)cc1` (centres undefined), for which the inhibition was 30.1% (inactive).

In the case of `Cc1ccc(/C=C/C(=O)c2ccc([N+](=O)[O-])o2)cc1`, the inhibition was 24.6% (inactive).

As to `COc1ccc(/C=C/C(=O)c2ccc([N+](=O)[O-])o2)cc1`, the inhibition was 2.57% (inactive).

Turning to `COc1ccc(/C=C/C(=O)c2ccc([N+](=O)[O-])o2)cc1OC`, the inhibition is 17.4% (inactive).

With `O=C(/C=C/c1ccc(Cl)cc1)c1ccc([N+](=O)[O-])o1`, the inhibition is 34.3% (inactive).

On to `Cc1cccc(/C=C/C(=O)c2ccc([N+](=O)[O-])o2)c1`, for which the inhibition was 27.2% (inactive).

Regarding `Cc1cccc(NC(=O)c2ccc([N+](=O)[O-])o2)c1C`, the inhibition was -1.78% (inactive).

In the case of `CC(=O)CC1(C)OC(N)=C(C#N)C1(C#N)C#N` (centres undefined), the inhibition was 5.62% (inactive).

With `N#Cc1ccc(C(=O)Nc2cc(-c3ccccc3)nn2-c2ccccc2)cc1`, the inhibition is 2.51% (inactive).

For `Cc1cc(-c2sccc2C)nc(-n2cccc2)n1`, the inhibition was 1.14% (inactive).

With `O=C1Nc2ccccc2Nc2ccccc21`, the inhibition was 0.33% (inactive).

Regarding `Cc1ccc(N=C2CCCCCN2C)c(C#N)c1`, the inhibition was 15.4% (inactive).

Take `CCN(CC)CCC(=O)N1c2ccccc2CCc2ccc(NC(=O)OC)cc21`: the inhibition was 6.36% (inactive).

Turning to `COC(=O)/C(=C\Nc1ccc(Cl)cc1Cl)NC(=O)c1ccc(Cl)cc1Cl`, the inhibition is 6.46% (inactive).

On to `COc1ccc(/C=C2/SC(=S)N(n3c(C)ccc3C)C2=O)cc1`, for which the inhibition was 12.7% (inactive).

With `O=C(CSc1cccc2cccnc12)N/N=C/c1ccc(F)cc1`, the inhibition was 5.35% (inactive).

With `NNC(=O)c1ccc(CSc2cccc3cccnc23)cc1`, the inhibition is 8.28% (inactive).

Turning to `O=C(CSc1cccc2cccnc12)N/N=C/c1ccncc1`, the inhibition is 13.8% (inactive).

`COc1ccc(/C=N/NC(=O)COc2cccc3cccnc23)cc1OC`: the inhibition is 16.2% (inactive).

For `O=C(COc1cccc2cccnc12)N/N=C/c1ccccc1O`, the inhibition was 0.79% (inactive).

With `O=C(CSc1cccc2cccnc12)N/N=C/c1cccc(O)c1`, the inhibition is 3.2% (inactive).

As to `COc1cccc(/C=N/NC(=O)CSc2cccc3cccnc23)c1`, the inhibition was 14.4% (inactive).

`O=C(N/N=C/c1ccccc1Br)c1ccc(CSc2cccc3cccnc23)cc1`: the inhibition is 8.68% (inactive).

With `COc1ccc(NC(=O)CN(C)C(=O)Cc2ccc3c(c2)OCCO3)cc1`, the inhibition was 4.23% (inactive).

Take `CSCC(=O)N1CCc2ccc(NC(=O)c3ccccc3Cl)cc2C1`: the inhibition is 3.34% (inactive).

Regarding `COc1ccccc1NC(=O)CCS(=O)(=O)c1cc2c(cc1Cl)NC(=O)CO2`, the inhibition is -2.36% (inactive).

As for `Cn1nc(C(=O)NC2=NCCS2)ccc1=O`, the inhibition is 16.5% (inactive).

As for `CC1(C)CC(NC(=O)COc2ccc3ccccc3c2)CC(C)(C)N1`, the inhibition was 12.2% (inactive).

For the compound `COc1ccc(NC(=O)CSc2nc3sc(C)cc3c(=O)n2C)cc1`, the inhibition was 8.62% (inactive).

For `CC(CC(=O)NC(C)c1ccc2c(c1)OCCO2)c1ccccc1` (centres undefined), the inhibition is 7.67% (inactive).

Take `O=S(=O)(c1ccccc1OC(F)(F)F)N1CCN(c2ccnc3cc(Cl)ccc23)CC1`: the inhibition was 4.46% (inactive).

`Cc1nc(=O)c(-c2ccccc2)c(C)n1Cc1ccccc1`: the inhibition is 1.9% (inactive).

For `O=C(COc1ccccc1[N+](=O)[O-])N/N=C/c1ccncc1`, the inhibition is 25.8% (inactive).

Turning to `O=C(COc1ccccc1[N+](=O)[O-])N/N=C/c1ccc(O)c([N+](=O)[O-])c1`, the inhibition was 7.71% (inactive).

Turning to `CCc1cc2c(Nc3ccccc3O)nc(C)nc2s1`, the inhibition is 9.83% (inactive).

Take `Cc1cc2c(Nc3ccccc3)ncnc2s1`: the inhibition was -2.89% (inactive).

Take `Cc1cc2c(Nc3cccc(O)c3)ncnc2s1`: the inhibition was 26.2% (inactive).

Turning to `CCc1cc2c(NCc3ccccc3)nc(C)nc2s1`, the inhibition was 17.6% (inactive).

As to `O=C(OCc1nnc(-c2ccccc2)o1)c1ccc(CO)cc1`, the inhibition was 3.3% (inactive).

For `CCO[C@H]1OC(C(=O)NCc2nc3ccccc3[nH]2)=C[C@@H](c2ccccc2)[C@@H]1CCCO`, the inhibition was 1.96% (inactive).

With `CCOc1ccc(C(=O)OCC(=O)c2c(N)n(C)c(=O)n(C)c2=O)cc1OCC`, the inhibition was 1.22% (inactive).

Consider `COc1ccc(C(=O)OCC(=O)c2c(N)n(C)c(=O)n(C)c2=O)cc1OC`, for which the inhibition was -4.08% (inactive).

On to `O=C(NC(=S)Nc1ccc(S(=O)(=O)N2CCCCC2)cc1)c1ccc(Cl)cc1`, for which the inhibition was 1.56% (inactive).

`COC(=O)c1ccc(CN2C(=O)c3ccccc3C2=O)o1`: the inhibition was 10.1% (inactive).

For `CSc1nc(-c2ccccc2)nc(NC(=O)c2ccccc2)c1C(C)=O`, the inhibition is 5.31% (inactive).

On to `COC(=O)C1=C[C@@H](C(=O)OC)[C@@H]2C3=C(C(=O)[C@]2(CC(C)C)NC(=O)c2ccccc2)[C@H](C)n2c(=O)n(-c4ccccc4)c(=O)n2[C@@H]3C1`, for which the inhibition was 19.3% (inactive).

Regarding `C/C(=N\NC(=O)c1nnn(-c2nonc2N)c1-c1cccs1)c1cccnc1`, the inhibition is -7.39% (inactive).

For `CC1N(C)c2cccc3cccc(c23)N1C`, the inhibition was 32.1% (inactive).

Consider `CN1C(=O)N(C)c2cccc3cccc1c23`, for which the inhibition is 21.8% (inactive).

Consider `OC(COCc1ccc2c(c1)OCO2)CN1CCCCC1` (centres undefined), for which the inhibition is 4.66% (inactive).

Turning to `COc1ccc(S(=O)(=O)NNC(=O)Cc2csc(C)n2)cc1[N+](=O)[O-]`, the inhibition is 10.2% (inactive).

In the case of `CCN1CCN(c2cc(C)c3cc(NC(=O)Cc4ccc(OC)c(OC)c4)ccc3n2)CC1`, the inhibition was 2.02% (inactive).

With `CC1C(=O)OC(c2ccc(Br)cc2)C(C)(C)C1=O` (centres undefined), the inhibition was 29.1% (inactive).

Regarding `CCOc1ccc2c(c1)C(c1ccccc1)=NNC(c1ccccc1)=N2`, the inhibition was 4.86% (inactive).

As to `O=C(CSc1nc2c(c(=O)[nH]1)CCC2)Nc1ccc(F)cc1`, the inhibition was 22% (inactive).

With `CCN(c1ccc(NC(=O)CSc2nnc3nc(C)cc(C)n23)cc1)C(C)C`, the inhibition is 36% (inactive).

Take `CC(C)c1ccc(NC(=O)CSc2nc3c(c(=O)[nH]2)CCC3)cc1`: the inhibition was 10.4% (inactive).

As to `Cc1cc(C)n2c(SCC(=O)Nc3ccc(F)cc3)nnc2n1`, the inhibition was 8.2% (inactive).

For `CCN(CC)c1ccc(NC(=O)CSc2nc(C)cc(=O)[nH]2)cc1`, the inhibition is 35.5% (inactive).

For the compound `CCc1nc(SCC(=O)Nc2ccc(N(C)C)cc2)c2ccccc2n1`, the inhibition is 18.1% (inactive).

`CC(=O)Nc1ccc(NC(=O)CSc2nc3nc(C)cc(C)c3c(=O)[nH]2)cc1`: the inhibition is 9.68% (inactive).

Turning to `Cc1cc(C)c2c(=O)[nH]c(SCC(=O)Nc3ccc(N(C)C)cc3)nc2n1`, the inhibition is 31.4% (inactive).

For the compound `Cc1ccc([N+](=O)[O-])cc1NC1CC(O)C(CO)O1` (centres undefined), the inhibition is 3.41% (inactive).

For `CN(C)CCN(C(=O)c1ccc(S(=O)(=O)N2CCc3ccccc32)cc1)c1nc2ccc(F)cc2s1`, the inhibition was 14.4% (inactive).
